Compounds without any hit were thinned out: in the full panel of roughly 79,000, 15% have a hit. Unmarked numbers belong to inactive results. Active and inactive are the calls of the source. No stated cut-off is given here; in the data, active means growth inhibition above about 70%; inactive means the rest.
Key:
[1] = NCI Yeast Anticancer Drug Screen. Data for the rad50 strain (AID 155);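 further: 0% = growth of vehicle-only cultures of the same strain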; settings: S. cerevisiae rad50 strain growth inhibition, hits give high values
Method in brief: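 Yeast carrying a defined DNA repair defect were exposed to test compounds, and growth was compared with vehicle-treated controls to give percent inhibition.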

[2] = NCI Yeast Anticancer Drug Screen. Data for the mec2-1 strain (AID 157); settings: S. cerevisiae mec2-1 strain, hits give high values
Method in brief: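 mec2-1 yeast strain, carrying an alteration in DNA damage repair or cell cycle control, was exposed to compounds; growth inhibition was measured relative to vehicle-treated controls.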

[3] = NCI Yeast Anticancer Drug Screen. Data for the sgs1 mgt1 strain (AID 161);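 further: 0% = growth of cultures given vehicle only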; settings: S. cerevisiae sgs1 mgt1 strain, hits give high values
Method in brief: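 Percent growth inhibition was derived by comparing compound-exposed mutant yeast with vehicle-exposed cultures. The strain carries alterations in DNA damage repair.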

[4] = NCI Yeast Anticancer Drug Screen. Data for the cln2 rad14 strain (AID 165);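 further: 0% = growth equal to vehicle treated cultures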; settings: S. cerevisiae cln2 rad14 strain, hits give high values
Method in brief: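 Yeast carrying cln2 and rad14 alterations (cell cycle control and DNA damage repair) were exposed to compounds. Growth inhibition was measured against vehicle-treated controls.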

[5] = NCI Yeast Anticancer Drug Screen. Data for the bub3 strain (AID 167); settings: S. cerevisiae bub3 mutant strain, hits give high values
Method in brief: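 Compounds were applied to a genetically altered yeast strain carrying a cell-cycle control defect. Growth inhibition was scored against vehicle-treated controls.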

[6] = NCI Yeast Anticancer Drug Screen. Data for the mlh1 rad18 strain (AID 175); settings: S. cerevisiae mlh1 rad18 strain growth inhibition, hits give high values
Method in brief: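 Growth inhibition of the yeast strain was measured after compound exposure and expressed relative to vehicle-treated controls. The strain carries defined defects in DNA damage repair.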

[7] = at 5.0 µM (retest, dose inferred, filed as 0.5)
[8] = at 50.0 µM (retest, dose inferred, filed as 5.0)

SMILES | growth inhibition [1, 7] | growth inhibition [1, 8] | growth inhibition ([1]; at 50.0 µM) | growth inhibition [2, 7] | growth inhibition [2, 8] | growth inhibition ([2]; at 50.0 µM) | growth inhibition [3, 7] | growth inhibition [3, 8] | growth inhibition ([3]; at 50.0 µM) | growth inhibition [4, 7] | growth inhibition [4, 8] | growth inhibition ([4]; at 50.0 µM) | growth inhibition [5, 7] | growth inhibition [5, 8] | growth inhibition ([5]; at 50.0 µM) | growth inhibition [6, 7] | growth inhibition [6, 8] | growth inhibition ([6]; at 50.0 µM)
CC1CC(=O)OC(C(=O)c2ccccc2)N1c1ccc(C(F)(F)F)cc1N (stereo not given) | 4% | 30% | 81.6% (active) | 11% | 11% | 65% | 8% | 38% | 59.4% | 0% | 2% | 56.4% | 2% | 10% | 32.2% | 3% | 27% | 88.4% (active)
NC(CCl)=NCC1C2CC3CC(C2)CC1C3 (stereo not given) | 14% | 99% (active) | 87.9% (active) | 11% | 99% (active) | 90.2% (active) | 11% | 99% (active) | 90.8% (active) | -3% | 99% (active) | 84.5% (active) | 10% | 98% (active) | 89.2% (active) | 19% | 99% (active) | 89.9% (active)
CC(C)(C)c1ccc(Sc2ncnc3ccccc23)cc1 | 4% | 78% (active) | 90.8% (active) | 21% | 90% (active) | 89.3% (active) | 2% | 89% (active) | 89.5% (active) | -1% | 81% (active) | 71.2% (active) | 3% | 90% (active) | 92.5% (active) | -6% | 87% (active) | 91.6% (active)
Nc1ccc(CSc2ccc(Cl)cc2)cc1Cl | -3% | 99% (active) | 37% | -5% | 99% (active) | 3.9% | -6% | 98% (active) | 40.9% | -16% | 99% (active) | -24.7% | 32% | 99% (active) | 4.35% | 1% | 99% (active) | 13.7%
O=C(O)C(Cc1cc(I)c(O)c(I)c1)c1ccccc1 (stereo not given) | -14% | 29% | 60.1% | -1% | 34% | 19.2% | -25% | 38% | 16.8% | -5% | 41% | 32.6% | -4% | 29% | 21.9% | 0% | 45% | 57.5%
C=CCc1cc(C(=O)OCC)cc(OC)c1O | 78% (active) | 97% (active) | 5.15% | 22% | 98% (active) | -1.1% | 34% | 91% (active) | 3.9% | 20% | 95% (active) | -23.4% | 19% | 95% (active) | 74% (active) | 44% | 97% (active) | -0.35%
COc1ccc2c(c1)C=C([N+](=O)[O-])C(C1OC(C)(C)OC1C1COC(C)(C)O1)O2 (stereo not given) | 17% | 12% | 7.3% | 22% | 24% | 65.2% | 24% | 14% | 16.5% | 19% | 11% | 45.1% | 48% | 43% | 0.6% | 24% | 21% | 19.8%
CN(C)CC1CCC/C(=C\c2ccc(Cl)c(Cl)c2)C1=O (stereo not given) | 19% | 98% (active) | 69.3% | 9% | 98% (active) | 81.8% (active) | -1% | 97% (active) | 86.5% (active) | 7% | 97% (active) | 86.5% (active) | -22% | 98% (active) | 86% (active) | 6% | 97% (active) | 89.3% (active)
CN(C)CCC(=O)c1ccc2c(ccc3ccccc32)c1 | 5% | 36% | 69.7% | 10% | 83% (active) | 66.8% | 8% | 92% (active) | 90.5% (active) | -3% | 51% | -7.8% | 6% | 94% (active) | 84.7% (active) | 0% | 90% (active) | 77.2% (active)
COc1ccc(NC(=O)/C(=C/c2ccccc2)C(C)=O)cc1 | 59% | 98% (active) | 98.1% (active) | 57% | 99% (active) | 98.2% (active) | 53% | 98% (active) | 98.5% (active) | 19% | 95% (active) | 97.5% (active) | 65% | 98% (active) | 98.1% (active) | 68% | 99% (active) | 98.1% (active)
CS(=O)c1cc(=O)c2ccccc2s1 (stereo not given) | 6% | 85% (active) | 98.2% (active) | -4% | 73% (active) | 98.9% (active) | 19% | 67% | 99.3% (active) | 10% | 60% | 84.4% (active) | 0% | 95% (active) | 96.2% (active) | 14% | 88% (active) | 99% (active)
CCc1cc2c(cc1O)CC[C@@H]1[C@@H]2CC[C@]2(C)[C@@H](O)CC[C@@H]12 | 31% | 96% (active) | 88% (active) | -10% | 99% (active) | 92% (active) | -17% | 96% (active) | 89.3% (active) | 9% | 97% (active) | 91% (active) | -39% | 98% (active) | 49.5% | 3% | 97% (active) | 85.2% (active)
CC(=O)OC1CCC2(C)C(=CCC3C2CCC2(C)C(C(C)N)CCC32)C1 (stereo not given) | 8% | 98% (active) | 98.3% (active) | 18% | 98% (active) | 98.7% (active) | 18% | 98% (active) | 93% (active) | -62% | 96% (active) | 70.8% (active) | 1% | 78% (active) | 95.8% (active) | 8% | 98% (active) | 98.1% (active)
COc1ccc(/C(Cl)=C(/c2ccc(O)cc2)c2ccc(OCCN(C)C)cc2)cc1 | 40% | 40% | 91.8% (active) | 32% | 32% | 87.7% (active) | 42% | 42% | 92.3% (active) | 34% | 34% | 89.3% (active) | 26% | 26% | 88.6% (active) | 27% | 27% | 88.8% (active)
C=Cc1nc(N)nc(-c2ccc(C)cc2)n1 | 7% | 91% (active) | 92.3% (active) | 12% | 94% (active) | 91.3% (active) | 3% | 95% (active) | 92.6% (active) | -8% | 74% (active) | 49.2% | 6% | 93% (active) | 86% (active) | 7% | 96% (active) | 95.2% (active)
CCCCCCCCCCCC[n+]1ccc(C#N)cc1 | 27% | 81% (active) | 99.2% (active) | 30% | 98% (active) | 95.9% (active) | 28% | 97% (active) | -5.4% | 26% | 78% (active) | 84.4% (active) | 34% | 92% (active) | 47.8% | 16% | 92% (active) | 99.5% (active)
COc1ccc(-c2noc(=O)c3ccccc23)cc1 | 11% | 6% | -5.8% | 5% | 4% | -1.1% | 6% | 4% | 3.4% | 4% | 3% | 64.2% | -3% | -2% | 9.65% | -1% | 1% | 1.35%
CN(C)N=Nc1c(-c2ccccc2)n[nH]c1-c1ccccc1 | 95% (active) | 99% (active) | 99.6% (active) | 99% (active) | 100% (active) | 99.5% (active) | 99% (active) | 100% (active) | 99.3% (active) | 99% (active) | 99% (active) | 99.5% (active) | 99% (active) | 99% (active) | 99.5% (active) | 99% (active) | 100% (active) | 99.5% (active)
O=[N+]([O-])c1cc(C(F)(F)F)cc([N+](=O)[O-])c1N1CCCC(n2cccc2)C1 (stereo not given) | -11% | 21% | 34.6% | -6% | 19% | 45.8% | -4% | 26% | 58.3% | 7% | 28% | 34.1% | -9% | 55% | 71.2% (active) | 1% | 33% | 47.9%
COC(=O)c1cc[nH]c(=O)c1 | -150% | -166% | 9.2% | -48% | -56% | 12.2% | -62% | -68% | 11.4% | -55% | -70% | -18.8% | -71% | -86% | 0.55% | -138% | -122% | 60.8%
